The target in assay [1] is Cellular tumor antigen p53 (Homo sapiens) (UniProt P04637). Kind of assay: Primary qHTS for small molecule compounds that upregulate eGFP-tagged delta133p53alpha (in N-terminal) cells. (AID 2060322). Further: nearly all actives have a fitted effect of over 75% in size. Further: potency means the concentration at half of the fitted maximal effect.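 On activation: 0% = DMSO vehicle and 100% = reference activator.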 The note with it: NCI-H358 eGFP-delta133p53alpha fluorescence, 24 h; activation: active compounds read high. In outline:
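NCI-H358 cells pre-induced 24 h with 10 ng/ml doxycycline to express N-terminal eGFP-delta133p53alpha, then dosed 24 h at 37C without doxycycline; fixed, Hoechst-stained, GFP intensity by laser scanning cytometry, normalized to DMSO (0%) and 57.5 uM 5-azacytidine (100%).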

The target in assay [2] is Aldehyde dehydrogenase, mitochondrial (Homo sapiens) (UniProt P05091). The experiment in a line: qHTS for Inhibitors of the Aldehyde Dehydrogenase Family (ALDH2) Primary screen (AID 2061308).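 Further: plate controls were vehicle for no effect and reference inhibitor for full effect; nearly all actives have a fitted effect of over 55% in size.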 The note with it: ALDH2 enzyme inhibition qHTS, 1536-well; series mostly up to 56 µM.
Assay [3] deals with Retinaldehyde dehydrogenase 3 (Homo sapiens) (UniProt P47895). The experiment in a line: qHTS for Inhibitors of the Aldehyde Dehydrogenase Family (ALDH1A3) Validation screen (AID 2061312). Further: on the % scale 0 is the no-effect control and ±100 the full control effect; nearly all actives have a fitted effect of over 45% in size. The settings on record: ALDH1A3 enzyme inhibition qHTS validation, fluorescence; series mostly up to 42.4 µM. (qHTS replaces the single test concentration by a dilution series.)
Assay [4] has the same target. The experiment in a line: qHTS for Inhibitors of the Aldehyde Dehydrogenase Family (ALDH1A3) Primary screen (AID 2061315).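 Further: plate controls were DMSO vehicle for no effect and reference inhibitor for full effect.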 The note with it: ALDH inhibition qHTS; series mostly up to 56 µM.

Where “and” joins values, the source holds several entries; their conditions need not be identical. Equal entries are not always repeated. Inconclusive results are not listed. A number with no mark means an inactive call. Calls of active or inactive are those of the source. The call rests on the fitted dose curve; in most records, active means well fitted curve in the direction sought with a large enough effect; inconclusive means small, poorly fitted or top-dose-only effect, or another doubt; inactive means no such curve, though single readings can be large; an effect the other way counts as inactive or inconclusive.

Sequence of Cellular tumor antigen p53 (Homo sapiens) (P04637 whole entry, looked up): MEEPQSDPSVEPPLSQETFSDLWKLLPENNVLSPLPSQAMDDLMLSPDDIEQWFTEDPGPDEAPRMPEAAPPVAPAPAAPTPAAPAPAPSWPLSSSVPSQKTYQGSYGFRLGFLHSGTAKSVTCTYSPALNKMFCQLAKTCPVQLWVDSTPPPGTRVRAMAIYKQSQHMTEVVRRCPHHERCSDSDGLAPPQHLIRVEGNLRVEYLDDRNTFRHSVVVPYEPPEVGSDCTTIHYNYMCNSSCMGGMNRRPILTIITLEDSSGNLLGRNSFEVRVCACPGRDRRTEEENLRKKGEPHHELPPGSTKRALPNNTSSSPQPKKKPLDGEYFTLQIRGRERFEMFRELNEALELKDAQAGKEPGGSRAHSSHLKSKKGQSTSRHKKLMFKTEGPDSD

As to `COc1cc(CCNCc2ccccc2O)c(OC)cc1C#N`, the activation in assay [1] was -6.21%. Moreover, the Potency result in assay [2], in assay [3] and in assay [4] was “inactive” throughout.

For `C1=C2CCCN[C@H]2[C@@H]2C[C@H]1[C@H]1CCCCN1C2`, in assay [1], the activation is -9.55%. Further, the Potency entry in assay [2], in assay [3] and in assay [4] was “inactive” throughout.

Consider `Cc1ccccc1CN1CCC(N2CCC(n3c(=O)[nH]c4ccccc43)CC2)CC1`, for which the activation in assay [1] is -15.8%. The Potency entry in assay [2], in assay [3] and in assay [4] was “inactive” each time.

As for `CN[C@H]1[C@H](O)[C@H](O[C@@H]2[C@@H](O)[C@H](O[C@H]3O[C@H]([C@H](C)O)[C@@H](O)[C@H](O)[C@H]3N)[C@@H](N)C[C@H]2N)OC[C@@]1(C)O`, in assay [1], the activation was -4.3%. In addition, the Potency result in assay [2], in assay [3] and in assay [4] was “inactive” in each case.

As for `CCc1c(C(=O)C(N)=O)c2c(OCC(=O)OC)cccc2n1Cc1ccccc1`, the activation in assay [1] was -15.3%. The Potency entry in assay [2], in assay [3] and in assay [4] was “inactive” in each case.

Turning to `CN1C(=O)[C@@H](Cc2c[nH]c3ccccc23)N=C(c2ccccc2F)c2ccccc21`, in assay [1], the activation is 15.8%. Also, the Potency result in assay [2], in assay [3] and in assay [4] was “inactive” throughout.

As to `Cc1cccc(NC(=O)NC2N=C(c3ccccc3)c3ccccc3N(CC(=O)c3ccccc3C)C2=O)c1` (stereo not given), the activation in assay [1] was -13.8%. Further, the Potency result in assay [2], in assay [3] and in assay [4] was “inactive” each time.

In the case of `CCOC(=O)c1cncn1C(C)c1ccccc1` (stereo not given), the activation in assay [1] is 10% and 2.86%. In addition, the Potency result in assay [2], in assay [3] and in assay [4] was “inactive” each time.

In the case of `CC(C)N(CCNC(=O)CN1CCCC1=O)C(C)C`, the activation in assay [1] is -9.94% and -3.34%. Further, the Potency result in assay [2], in assay [3] and in assay [4] was “inactive” each time.

`Cc1ccc2c(c1)[C@H]1CN(C)CC[C@H]1N2C(=O)CSc1nnnn1-c1ccc(Cl)cc1`: the activation in assay [1] is -6.68%. Further, the Potency result in assay [2], in assay [3] and in assay [4] was “inactive” in each case.

Turning to `O=C(N1CCCCC1Cc1ccccc1)n1cc(-c2ccc(-c3ccccc3)cc2)nn1` (stereo not given), the activation in assay [1] was 1.43%. The Potency entry in assay [2], in assay [3] and in assay [4] was “inactive” throughout.

Regarding `CC1(C)C(=O)N(c2ccc(C#N)c(C(F)(F)F)c2)C(=S)N1c1ccc(C(N)=O)c(F)c1`, the activation in assay [1] was 1.43%. Further, the Potency result in assay [2], in assay [3] and in assay [4] was “inactive” in each case.

Regarding `CC(=O)N(C)c1cccc(-c2ccnc3c(C(=O)c4cccs4)cnn23)c1`, the activation in assay [1] was -3.13% and 5.73%. In addition, the Potency entry in assay [2], in assay [3] and in assay [4] was “inactive” in each case.

Turning to `CN(C)CCc1c[nH]c2ccc(CN3CCN(C)S3(=O)=O)cc12`, in assay [1], the activation was -4.3%. Besides, the Potency result in assay [2], in assay [3] and in assay [4] was “inactive” in each case.

With `C[C@H]1CN(Cc2ccc(CC(=O)N3CCC(Nc4cccc(F)c4)CC3)cc2)CCN1`, the activation in assay [1] is -12.4%. Also, the Potency entry in assay [2], in assay [3] and in assay [4] was “inactive” each time.

As to `CCCCCCn1c(=O)c(C(=O)Nc2ccc(C(=O)OCCC)cc2)c(O)c2ccccc21`, the activation in assay [1] is 4.3%. The activity change, negative = inhibition in assay [2] is 11.3% [at 11.2 µM]; in assay [4], 11.2% [at 11.2 µM]. In addition, the Potency result in assay [3] was “inactive”.

As to `CN(Cc1cccc(-c2ccncc2)c1)C(=O)Oc1ccc(-c2ccc(C(N)=O)cc2)cc1`, in assay [1], the activation was -8.11%. Further, the Potency result in assay [2], in assay [3] and in assay [4] was “inactive” throughout.

For `CC(=O)NCCCOc1ccc(C(=O)N2CCC(N3C(=O)CCc4ccccc43)CC2)cc1`, the activation in assay [1] was -10.5%. Also, the Potency entry in assay [2], in assay [3] and in assay [4] was “inactive” in each case.

For `CCN1C[C@]2(OC(=O)c3ccccc3NC(C)=O)CC[C@H](OC)[C@@]34[C@@H]2C[C@@H]([C@@H]13)[C@@]1(O)C[C@H](OC)[C@H]2C[C@@H]4[C@]1(O)[C@H]2OC`, the activation in assay [1] is -6.68%. In addition, the Potency entry in assay [2], in assay [3] and in assay [4] was “inactive” throughout.

For the molecule `O=C(N1CCOCC1)N1CCN(c2ccc(Cl)cc2)CC1`, the activation in assay [1] was 10%. Moreover, the Potency result in assay [2], in assay [3] and in assay [4] was “inactive” each time.

In the case of `CC[C@H](O)[C@@H](C)[C@H]1O[C@@H]1C[C@H](C)/C=C/C=C(\C)[C@H]1OC(=O)C[C@H](O)CC[C@@](C)(O)[C@@H](OC(C)=O)/C=C/[C@@H]1C`, in assay [1], the Potency was 67.5 nM (active). The Potency entry in assay [2], in assay [3] and in assay [4] was “inactive” in each case.

For the molecule `NCCCCCNC1(c2ccccc2)CCCCC1`, in assay [1], the activation was -6.68%. For the same molecule, the Potency result in assay [2], in assay [3] and in assay [4] was “inactive” in each case.

Consider `c1ccc(C2(c3ccccc3)OC[C@@H]([C@H]3CCCCN3)O2)cc1`, for which the activation in assay [1] is 2.86%. Further, the Potency entry in assay [2], in assay [3] and in assay [4] was “inactive” throughout.

`CCOC(=O)C1(CCc2ccccc2)CCN(Cc2ccc(NC(C)=O)cc2)CC1`: in assay [1], the activation is -12.4%. For the same molecule, the Potency entry in assay [2], in assay [3] and in assay [4] was “inactive” throughout.

For the molecule `CCCCCn1cc(C(=O)Cc2ccccc2OC)c2ccccc21`, the activation in assay [1] was 3.34%. Moreover, the Potency result in assay [2], in assay [3] and in assay [4] was “inactive” each time.

(Values after PubChem BioAssay (NCATS).)
